High-throughput results from PubChem.
Shown are actives, neighbours in structure and some others; about 2.1% of the full set was active somewhere.
PfM18AAP inh – PfM18AAP inhibitors, malaria aminopeptidase, primary screen, biochemical, QFRET, recombinant enzyme. H-Glu-NHMec fluorogenic cleavage. AID 1822, 2009. 1.2% of 290,000 active. M18 aspartyl aminopeptidase (Plasmodium falciparum 3D7). inhibition, % at 7.35 µM;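 active means inhibition above the campaign mean inhibition over all tested compounds plus 3 SD, cut at about 28% in these data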;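 further: 0% = plate median of test compound wells and 100% = 2 mM ZnCl2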
Calb FLC – C. albicans growth inhibition with fluconazole, primary screen, CaCi-2 strain, Alamar Blue fluorescence; 0.57% of 300,000 active; growth inhibition, % (test concentration not listed); C. albicans CaCi-2 (fluconazole-resistant clinical isolate) + fluconazole, 48 h;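 active means growth inhibition above about 58% in most replicates, limit read from the data, passing the limit was not always enough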;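 further: all wells also contain fluconazole at 8 µg/ml as a sub-toxic cotreatment; 0% = median of DMSO wells and 100% = median of geldanamycin control wells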
Fh CTSL1 inh – Fasciola hepatica cathepsin L1 inhibitors, primary screen, counter-screen for PFM18AAP inhibitor project, biochemical, QFRET, fluorogenic peptide substrate; recombinant F. hepatica cathepsin L1, Z-Leu-Arg-MCA fluorescence; inhibition, % at 5.96 µM; 0.49% of 300,000 active;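 active means inhibition above the mean of all tested compounds plus 3 SD, set per screening campaign, cut at about 17% in these data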;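 further: 0% = plate median of test compound wells and 100% = 1 µM Z-Phe-Ala-diazomethylketone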
Rin1 Abl inh – inhibitors of Rin1-Abl protein binding, primary screen, biochemical, TR-FRET; inhibition, % at 7.35 µM; AID 588664, 2011; 0.4% of 360,000 active; in the data active means inhibition above about 5%, passing the limit was not always enough
* hit, by the source's call; ? = inconclusive; nt = not tested or not shown; ! = a repeat was not active.

SMILES	PfM18AAP inh	Calb FLC	Fh CTSL1 inh	Rin1 Abl inh
O=C(NC1(O)C(=O)c2ccccc2C1=O)c1ccc(C(F)(F)F)cc1	0	-8	57*	18*
O=C(COc1ccc(Cl)cc1)Nc1ncc([N+](=O)[O-])s1	2	98*	nt	2
O=C(Cc1ccccc1)Nc1ccccc1C(=O)NCC1CCCO1 (centres undefined)	-1	-2	-1	-3
Cc1ccc(-c2c3c([nH]c(=S)c2C#N)CCCC3)o1	31*	31	9	-5
CCn1c(COc2cccc(OC)c2)nnc1SCC(=O)NCC1CCCO1 (centres undefined)	0	11	-5	1
COC(=O)C1=C(C)N(C)C(=S)N(C)C1c1ccc(OC)cc1 (centres undefined)	-7	22	17*	1
CC1(C)CC(=O)C=C(Nc2ccc(C(=O)O)cc2)C1	2	14	1	-4
CCc1ccc2[nH]c(=O)c(CN(Cc3ccccc3)Cc3nnnn3Cc3ccco3)cc2c1	16	2	8	0
O=C(COC(=O)c1ccc2c(c1[N+](=O)[O-])C(=O)c1ccccc1C2=O)NC1CC1	10	42	21*	-4
Cc1cccc(N2CCN(C(=O)c3cn(C)c(=O)c4c3c3ccccc3n4C)CC2)c1C	-12	57*	2	-4
COc1ccccc1-n1c(=O)[nH]c2c(C(N)=O)nc(CC(C)C)nc21	6	-1	21*	-2
Cc1cccc(Cn2ncc(Cl)c(Cl)c2=O)c1	-4	21	2	2
O=C(O)c1ccccc1C(=O)O	nt	nt	nt	-3
Cc1ccccc1-c1cnc(C(O)c2ccc(F)c(F)c2)[nH]1 (centres undefined)	nt	nt	nt	-1
CCC(Oc1ccccc1)C(=O)Nc1ncc([N+](=O)[O-])s1 (centres undefined)	3	94*	3	2
Cc1cccc(C(=O)Nc2cccc(C(=O)N3CCOCC3)c2)c1	4	23	2	1
CCCNC(=O)c1ccc2c(=O)c(O)c(-c3ccc(OC)cc3)[nH]c2c1	nt	82*	-2	-3
CC(C)NC(=O)NC(=O)COC(=O)c1ccc(S(=O)(=O)NCc2ccco2)cc1	nt	nt	nt	-2
Fc1ccccc1Nc1nc2c(s1)CCc1ccccc1-2	42*	nt	nt	nt
CC(NC(=O)Nc1ccccc1F)C(C)(C)C (centres undefined)	-4	58*	-3	1
Cc1ccc(C)c(NC(=O)COC(=O)CNC(=O)C2CCCCC2)c1	nt	nt	nt	1
O=C(NN=C1CCCCC1)Nc1ccccc1Cl	nt	2	4	0
Cc1cc(C)c2c(N)c(C(=O)NC3CCCC3)sc2n1	7	29	2	-1
O=C(CS(=O)(=O)c1ccccc1)c1cc2ccccc2oc1=O	20	?	6	3
COC(=O)c1cc(C(=O)OC)n(Cc2ccc(C)cc2)c1C	4	0	5	-1
SMILES	PfM18AAP inh	Calb FLC	Fh CTSL1 inh	Rin1 Abl inh
CC(=O)n1c(Cl)c(NC(=O)CCl)c2ccccc21	2	4	37*	-3
Cc1ccc(C)c(NC(=O)CSc2nnc([C@@H](N)Cc3ccccc3)o2)c1	2	-6	18*	-2
CC(C)c1noc2ncc(C(=O)c3cc(Cl)cc(Cl)c3O)cc12	9	99*	-1	1
COC(=O)C1=C(C)N(C)C(C)=C(C(=O)OC)C1c1ccc(C(=O)OC)cc1	10	-2	0	-1
Cc1cccc(C=Nc2ccc3c(c2)oc2ccccc23)c1O	-7	-5	-1	-6
CN(C)C(=O)CCc1ccc2c3c([nH]c2c1)[C@]1(CCc2ccccc2)[C@@H](C(=O)N2CCCCC2)C[C@H](CC(=O)NCCc2ccccn2)C(=O)N1CC3	nt	nt	nt	-2
O=C(O)CC/C(=N\Nc1ccc([N+](=O)[O-])cc1S(=O)(=O)N1CCOCC1)c1cccs1	30*	2	3	1
Cc1nc2c(nc1C)C(=O)c1ccccc1C2=O	nt	nt	nt	-9
Cc1csc(NC(C)c2nc3cc(Cl)c(Cl)cc3n2CCCO)n1 (centres undefined)	nt	10	-3	5
CC1(C)CC(=O)C2=C(C1)OC1=C(C(=O)CC(C)(C)C1)C2c1ccc(O)c([N+](=O)[O-])c1	-11	20	18*	-1
CC1CCC(C(C)C)C(OC(=O)Cn2c(-c3ccccc3)[n+](C)c3ccccc32)C1 (centres undefined)	-3	17	-2	-2
O=C(c1cccc2ccccc12)C1CCCN(C(=O)CCCn2cncn2)C1 (centres undefined)	0	45	0	3
Cc1ccc(C(=O)N2CCCC(CCC(=O)N3CCN(c4ccccn4)CC3)C2)cc1 (centres undefined)	5	-12	4	9
O=C(CSC(=S)N1CCOCC1)Nc1nc(=O)c2ccccc2s1	19	52*	-6	nt
CCc1nnc(N/N=C/c2ccccc2F)n1N	62*	1	1	-1
O=c1c(O)c(-c2cc(O)c(O)c(O)c2)oc2cc(O)cc(O)c12	nt	nt	1	55*
Cc1nc(C(=O)NC2CCCCC2)sc1C1(C)CC(c2cccnc2)=NO1 (centres undefined)	nt	-5	0	nt
CC[n+]1c(/C=C2\Sc3ccccc3N2C)ccc2cccc(C)c21	1	102*	nt	-55
CN(C)c1cc(Cl)c2nonc2c1N	10	2	39*	-4
Cc1cn([C@H]2C[C@H](O)[C@@H](/C=C/C(=O)NCCc3cccnc3)O2)c(=O)[nH]c1=O	nt	nt	nt	2
CSCCC1NC2(C(=O)Nc3c(C)cc(Cl)cc32)[C@@H]2C(=O)N(C3CCCC3)C(=O)[C@H]12 (some centres undefined)	-5	84*	6	-1
O=C(N/N=C/c1sc2ccccc2c1O)c1cccc2ccccc12	14	88*	4	-4
O=C(Cc1ccc(Cl)cc1)Nc1ccccc1C(=O)N1CCCCC1	4	-1	2	2
O=[N+]([O-])c1c(C(Cl)Cl)nn(-c2ccc(Cl)cc2)c1N1CCCCC1	-3	81*	1	0
COc1ccc(-c2nc(NC(=O)c3[nH]c(C)c(C(C)=O)c3C)sc2C)cc1	2	16	-2	-18
SMILES	PfM18AAP inh	Calb FLC	Fh CTSL1 inh	Rin1 Abl inh
CCOc1cc(/C=C(\C#N)C(=O)Nc2cccc(C(=O)O)c2)ccc1OCc1ccc(Br)cc1	10	7	0	2
CC(=O)ON=C1C=CC(=C(C#N)c2ccccc2)C=C1	nt	nt	nt	2
O=C(N/N=C/c1cc(Br)ccc1O)c1cccc(N2CCCC2=O)c1	6	94*	11	-3
N#CN(CC(N)=O)c1nc(N2CCCCC2)nc(N2CCCCC2)n1	-9	-1	25*	0
O=S(=O)(c1ccc(Br)s1)N1CCN(c2ccnc3cc(Cl)ccc23)CC1	-2	16	-6	-1
O=C(COC(=O)[C@@H]1CCCN1C(=O)c1cccs1)Nc1cccc(Cl)c1	nt	nt	nt	2
COc1ccc(C(=O)NC(=S)NNC(=O)c2ccccc2O)cc1	23	36	2	-3
O=C(NCc1cccnc1)c1cc(Sc2ccc(F)cc2F)nc2ccccc12	-2	3	3	-3
